Reference: PubChem BioAssay (EPA / NIEHS)
Records with an inconclusive call do not appear. Activity calls are given as the source filed them. Rule for the calls: active = hit-call score of the fitted dose curve at least 0.9, where 1 is the maximum; inconclusive = response in the unintended direction; inactive = score below 0.9.

Each compound was assayed against Retinoic acid receptor RXR-alpha (Homo sapiens) (UniProt P19793) (assay: ATG_RXRa_TRANS: Attagene TRANS-FACTORIAL HepG2 Assay for human Retinoid X Receptor alpha (RXRa) (AID 2283012)).
Summary of the method: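 Transient transfection of human HepG2 with multiple GAL4-UAS reporter constructs; 24 h compound exposure; total RNA isolated, reverse-transcribed, PCR-amplified, 6-FAM labelled, HpaI-cut, resolved by capillary electrophoresis. Positive-direction fit versus DMSO.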

Sequence of Retinoic acid receptor RXR-alpha (Homo sapiens) (P19793 whole entry, looked up, the tested form may be a part): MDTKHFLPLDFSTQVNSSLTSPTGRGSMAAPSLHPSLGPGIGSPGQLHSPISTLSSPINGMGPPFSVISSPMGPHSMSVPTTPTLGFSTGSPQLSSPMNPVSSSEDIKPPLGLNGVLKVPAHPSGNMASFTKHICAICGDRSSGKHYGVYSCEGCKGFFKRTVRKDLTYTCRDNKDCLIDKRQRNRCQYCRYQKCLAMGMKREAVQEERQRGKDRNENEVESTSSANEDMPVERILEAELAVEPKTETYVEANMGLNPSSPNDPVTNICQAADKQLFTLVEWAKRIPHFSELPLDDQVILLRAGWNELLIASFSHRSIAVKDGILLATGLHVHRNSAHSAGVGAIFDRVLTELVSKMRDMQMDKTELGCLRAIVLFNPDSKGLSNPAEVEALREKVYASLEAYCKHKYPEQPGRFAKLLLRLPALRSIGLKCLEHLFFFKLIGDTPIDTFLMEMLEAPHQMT

Compound | AC50 | outcome
CC=C(C)C(C)=O | 100 µM (active) | –
CCCCC(CC)COC(=O)/C=C/c1ccc(OC)cc1 (configuration not stated) | – | inactive
O=C1CCCCCCCCCCC1 | – | inactive
CC/C=C\C/C=C\C/C=C\CCCCCCCC(=O)OC | – | inactive
CCOC(=O)C1=NOC(c2ccccc2)(c2ccccc2)C1 | – | inactive
C[N+](C)(C)CCCNS(=O)(=O)C(F)(F)C(F)(F)C(F)(F)C(F)(F)C(F)(F)C(F)(F)C(F)(F)C(F)(F)F | – | inactive
Oc1c(Cl)cc(Cl)c(Cl)c1Cl | – | inactive
Nc1cccc(N)n1 | – | inactive
C=CC(=O)OCCCCCCCC(C)C | – | inactive
CC(CCC(=O)O)(c1ccc(O)cc1)c1ccc(O)cc1 | – | inactive
Oc1ccc(/C=C/c2cc(O)cc(O)c2)cc1 | – | inactive
CC=CC(=O)OCC(C)C | – | inactive
CCCCCCCO | – | inactive
CCCCCC1=CCCC1=O | – | inactive
C=CC(=O)OCCCCCCOC(=O)C=C | – | inactive
CC(Cl)COP(=O)(OCC(C)Cl)OCC(C)Cl (configuration not stated) | – | inactive
CC(=O)OC1CCCCC1C(C)(C)C (configuration not stated) | – | inactive
C=CC(=O)OCC(C)OCC(C)OCC(C)OC(=O)C=C (configuration not stated) | – | inactive

These compounds were tested against human Retinoid X Receptor beta (RXRb), RXRB (gene 6257) (UniProt P28702) (assay: ATG_RXRb_TRANS: Attagene TRANS-FACTORIAL HepG2 Assay for human Retinoid X Receptor beta (RXRb) (AID 2283013)).
Summary of the method: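 Transfect HepG2 with GAL4-UAS multi-reporter constructs (chimeric NR-Gal4, TRANS format); dose compound 24 h; isolate RNA, RT-PCR, FAM primer extension, HpaI digest; quantify by capillary electrophoresis; positive direction vs DMSO.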

Sequence of human Retinoid X Receptor beta (RXRb), RXRB (gene 6257) (P28702 whole entry, looked up, the tested form may be a part): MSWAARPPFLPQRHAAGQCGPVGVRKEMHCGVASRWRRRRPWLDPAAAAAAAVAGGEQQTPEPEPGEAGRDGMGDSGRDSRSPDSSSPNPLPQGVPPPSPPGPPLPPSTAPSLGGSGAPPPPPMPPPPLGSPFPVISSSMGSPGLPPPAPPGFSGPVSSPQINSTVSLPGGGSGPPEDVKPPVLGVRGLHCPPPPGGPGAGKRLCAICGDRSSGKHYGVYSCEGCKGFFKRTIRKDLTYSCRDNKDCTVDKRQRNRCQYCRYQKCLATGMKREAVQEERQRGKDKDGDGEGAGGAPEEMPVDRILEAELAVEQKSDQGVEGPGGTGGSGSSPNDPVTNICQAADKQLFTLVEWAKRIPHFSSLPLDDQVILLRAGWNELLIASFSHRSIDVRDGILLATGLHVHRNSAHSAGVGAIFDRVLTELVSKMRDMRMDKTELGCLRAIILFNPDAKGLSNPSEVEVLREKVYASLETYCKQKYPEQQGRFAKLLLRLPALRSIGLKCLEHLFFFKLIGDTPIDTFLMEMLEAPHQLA

Compound | outcome | AC50
CCNc1nc(NC(C)(C)C)nc(OC)n1 | inactive | –
CC=C(C)C(C)=O | – | 9.05 µM (active)
CCCCC(CC)COC(=O)/C=C/c1ccc(OC)cc1 (configuration not stated) | inactive | –
O=C1CCCCCCCCCCC1 | – | 44.4 µM (active)
Cc1ccc([N+](=O)[O-])cc1N | inactive | –
CC/C=C\C/C=C\C/C=C\CCCCCCCC(=O)OC | – | 125 µM (active)
c1ccc2sc(SSN3CCOCC3)nc2c1 | inactive | –
CC=C(C)C=CC=C(C)C | inactive | –
Nc1cccc(N)n1 | inactive | –
C=CC(=O)NC(C)(C)C | inactive | –
C=CC(=O)OCCCCCCCC(C)C | inactive | –
Oc1ccccc1Cc1ccccc1O | inactive | –
CC1=CC=C(C(C)C)CC1 | inactive | –
C=CC(=O)NCOCCCC | inactive | –
Oc1ccc(/C=C/c2cc(O)cc(O)c2)cc1 | inactive | –
CCCCCCCCC(CO)CCCCCC (configuration not stated) | – | 21.9 µM (active)
C=C(C)C(=O)OCCCCCCCCCCCC | – | 67.8 µM (active)
CC1=NN(c2ccc(S(=O)(=O)O)cc2)C(=O)C1N=Nc1ccccc1 (configuration not stated) | inactive | –
CCCCCCCO | – | 114 µM (active)
CCCCCC1=CCCC1=O | inactive | –
C=CC(=O)OCCCCCCOC(=O)C=C | inactive | –
CC(Cl)COP(=O)(OCC(C)Cl)OCC(C)Cl (configuration not stated) | inactive | –
CCC1(C)C(=O)N(Cl)C(=O)N1Cl (configuration not stated) | inactive | –
CC(=O)OC1CCCCC1C(C)(C)C (configuration not stated) | – | 58.9 µM (active)
